# Assay outcomes as filed in PubChem.
# Sampled rows, rich in hits. Any-hit rate of the full collection: about 2.4%.
# CHO-K1 Ca ag – M1 agonist counterscreen hit in parental CHO-K1 cells | Fluo-8 calcium fluorescence; scaled to maximal ATP response, vehicle zero | activation, % at 3 µM | hit rate 0.48% among 360,000 | AID 602248; in the data active = activation above about 15%;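 also: untransfected CHO-K1 host cells lacking M1 receptor as counterscreen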
# M1 PAM parental – nonselective activator or artifact in parental CHO-K1 calcium assay; AID 602247; activation, % at 3 µM; ATP EC20, Fluo-8 calcium fluorescence; 0% at ATP EC20, 100% at ATP max; hit rate 0.02% among 360,000;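 active = activation above the run cutoff, the mean activation of all test compounds plus 3 SD, cut at about 40% in these data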;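 also: peak over basal fluorescence ratio in a 140 s read after ATP addition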
# CHRM1 PAM – positive allosteric modulators of human M1 muscarinic receptor; P11229; CHO-K1 hM1, Fluo-8 calcium fluorescence, ACh EC20; 0% = ACh EC20, 100% = maximal ACh; activation, % at 3 µM; hit rate 0.088% among 360,000; AID 588819; in the data active = activation above about 19%, passing the limit was not always enough
# Target sequence (P11229 whole entry, looked up): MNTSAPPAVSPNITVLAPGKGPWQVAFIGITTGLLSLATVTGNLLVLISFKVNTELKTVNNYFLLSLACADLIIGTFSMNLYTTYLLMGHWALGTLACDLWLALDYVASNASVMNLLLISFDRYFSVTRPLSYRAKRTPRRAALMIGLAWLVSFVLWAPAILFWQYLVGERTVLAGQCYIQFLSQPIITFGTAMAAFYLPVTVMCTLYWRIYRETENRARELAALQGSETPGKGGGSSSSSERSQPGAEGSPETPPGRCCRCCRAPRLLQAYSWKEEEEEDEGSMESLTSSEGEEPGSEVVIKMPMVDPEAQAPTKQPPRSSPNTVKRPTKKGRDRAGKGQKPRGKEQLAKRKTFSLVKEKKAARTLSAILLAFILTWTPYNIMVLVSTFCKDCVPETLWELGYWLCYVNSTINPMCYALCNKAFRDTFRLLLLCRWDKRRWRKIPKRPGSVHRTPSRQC
# CHO-K1 Ca antag – M1 antagonist counterscreen hit in parental CHO-K1 cells; inhibition, % at 3 µM; ATP-induced calcium, Fluo-8 fluorescence; hit rate 0.6% among 360,000;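 active = inhibition above a per-plate cutoff, the plate's mean sample inhibition plus 3 SD, cut at about 24% in these data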;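 also: 0% = DMSO plus EC80 ATP and 100% = DMSO alone without ATP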
# CHRM1 antagonist – human CHRM1 antagonism; P11229; CHO-K1 hM1, Fluo-8 calcium fluorescence, ACh EC80 antagonist; inhibition, % at 3 µM; hit rate 1.3% among 360,000;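 active = percent inhibition above its own plate's cutoff, namely the mean of that plate's compound wells plus 3 SD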;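 also: peak over basal fluorescence ratio during 140 s after agonist addition; 0% = ACh EC80 plus DMSO and 100% = DMSO alone without agonist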
# M1 ag – human M1 muscarinic receptor agonism; P11229; CHO-K1 hM1, Fluo-8 calcium fluorescence, agonist mode; 0% DMSO, 100% acetylcholine EC100; activation, % at 3 µM; hit rate 0.33% among 360,000; AID 588814;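 active = activation above the run's mean compound activation plus 3 SD, cut at about 16% in these data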;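 also: peak over basal fluorescence ratio within a 140 s kinetic read after compound addition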
# Starred values were filed as active, the others as inactive.
SMILES,CHO-K1 Ca ag,M1 PAM parental,CHRM1 PAM,CHO-K1 Ca antag,CHRM1 antagonist,M1 ag
O=C(NCc1ccccn1)C1CCCN(S(=O)(=O)c2cc(Cl)ccc2Cl)C1 (stereo not drawn),0,5,8,-5,-5,-3
Cn1c(=S)c2[nH]c(SCCN3CCCC3)nc2n(C)c1=O,0,13,21,-8,-22,-2
Cc1ccc(Cl)c2c(N=Nc3ccccc3)c(O)[nH]c12,0,18,20,-6,-24,1
C=CCCC(=O)N1C[C@H]2CON(C)[C@H]2C[C@H]1c1cccc(Br)c1,1,21,11,-16,-12,-4
COc1ccc(Br)cc1CNC(=O)Cn1nc(C)n2cccc2c1=O,0,21,8,-23,-12,-3
COc1cc(OC)cc(C(=O)Nc2nc(CC(=O)NCc3ccccc3OC)cs2)c1,5,-15,-12,3,29*,-4
CCN(CC)c1ccc(/C=C/c2cc(-c3ccccc3)c3ccccc3n2)cc1,9,-2,-2,11,36*,18*
Cc1ccc(NC(=S)NC(=O)Cc2ccccc2)c(O)c1,6,12,6,-3,-4,18*
O=[N+]([O-])c1ccc(N2CCN(Cc3ccccc3)CC2)s1,3,-4,24,-13,-30,-6
Cc1cc2ccccc2n1CCNC(=O)C(C)(C)C,1,-5,-14,8,33*,-4
Cc1nsc2nc3c(F)c(F)c(F)c(F)c3cc12,1,11,4,-1,-6,0
CCN(C(=O)CSc1nnc(-c2ccco2)n1Cc1ccccc1)C1CCS(=O)(=O)C1 (stereo not drawn),0,11,27*,-19,-22,-4
Cc1cc(C)n(-c2nc(Nc3ccccc3C(F)(F)F)nc(-n3nc(C)cc3C)n2)n1,19*,0,-19,5,38,4
CCOC(=O)C1=C(C)NC(=O)/C1=C\N(C)C,0,-15,-11,28*,12,-2
Fc1ccc(N2CCN(C3=Nc4cccc5cccc3c45)CC2)cc1,3,15,-34,-4,88*,-14
COc1cccc(OC)c1C(=O)Nc1ccc2c(c1)Cc1ccccc1-2,0,10,1,-8,1,-3
COc1ccc(C2C(C#N)=C(SCC(=O)Nc3ccc(C)cc3)NC3=C2C(=O)CC(C)(C)C3)cc1 (stereo not drawn),0,0,-15,-4,85*,21*
CCOc1ccccc1NC(=O)COC(=O)c1ccc2ccccc2n1,-1,11,8,-10,-8,-2
COC(=O)c1sc(NC(=O)c2cc(-c3ccccc3)nc3ccccc23)c(C#N)c1C,10,13,-8,-5,9,5
COC(=O)CCC(=O)OC1(C)C(=O)C=C2C=C(C3CC3)N(CCCCO)C=C2C1=O (stereo not drawn),0,5,6,-4,-7,-4
CCCn1c(-c2ccc(F)cc2)n[nH]c1=S,0,-4,3,2,0,-6
COCC(C)NC(=O)CSc1nc2ccccc2c(=O)n1CCc1ccc(S(N)(=O)=O)cc1 (stereo not drawn),6,-20,-11,7,30*,-1
O=S(=O)(NCc1ccccc1)c1ccc(S(=O)(=O)N(Cc2cccs2)CC2CCCO2)cc1 (stereo not drawn),0,-7,-1,28*,-3,-1
COc1cc(/C=N/N2CCCCC2)cc([N+](=O)[O-])c1O,0,0,9,-12,0,25*
Cc1ccc(-n2cc(-c3ccccc3)c3c(N4CCN(C)CC4)ncnc32)cc1,4,5,11,-1,-10,-3
SMILES,CHO-K1 Ca ag,M1 PAM parental,CHRM1 PAM,CHO-K1 Ca antag,CHRM1 antagonist,M1 ag
CCCCOc1ccccc1NC(=O)c1scc2c1OCCO2,2,53*,-1,-24,0,-5
CCCCNC(=O)C1(C)CCN1C(=O)c1cc(OC)ccc1Br (stereo not drawn),0,0,4,-1,-10,-2
COCCCN1C(=O)c2ccc(C(=O)NCc3ccccn3)cc2C1=O,1,16,6,-16,-12,-3
O=C(Nc1ccc(Cl)c(C(F)(F)F)c1)[C@@H]1CC=C[C@@H]2CCN(C3CC3)C(=O)[C@@H]21,0,47*,6,-3,-4,-8
CN(c1ccc(Cl)cc1)c1cc2c(c3c1ccn3C)C1CCC2C1 (stereo not drawn),1,21,11,-2,-7,-4
CCN(CC)CCOC(=O)c1ccc(NC(=O)c2ccc(Cl)c(S(=O)(=O)N3CCCCCC3)c2)cc1,2,-6,-21,4,98*,-4
Cc1cccc(CSc2cccc3cccnc23)c1,1,9,0,13,15,-3
COC(=O)c1sccc1S(=O)(=O)Nc1ccc(Cl)cc1,6,2,-7,-14,10,-2
COC(=O)c1[nH]c2cc(OC)ccc2c1NC(=O)CCN1CCN(c2ccccc2)CC1,1,5,7,4,-4,-4
O=C(CN1CCN(CCOCCO)CC1)N1c2ccccc2Sc2ccc(Cl)cc21,0,14,-21,-7,93*,-6
CCc1nc2ccc(C(=O)N(CC)CCN(C)C)cn2c1N(C=O)CCC(C)C,-1,26,4,-12,-13,-3
COCCN(CC1CCCN(C2Cc3ccccc3C2)C1)C(=O)CCC(N)=O (stereo not drawn),0,17,-28,-10,47*,-10
COc1ccc(CNc2ncc(-c3ccc(F)cc3)n2C)c2ccccc12,4,24,0,-19,-10,-3
COc1cc(NC(=O)c2ccccc2)c(OC)cc1NC(=O)CN1CCCCC1,0,-6,-8,26*,17,-3
O=C(CCNC(=O)c1ccco1)NCc1ccc(C(=O)O)cc1,1,10,5,-12,-15,0
C[C@]12C(=O)N(c3ccc(F)cc3)C(=O)N1[C@H]1c3ccccc3OC[C@@H]1[C@H]2c1ccccc1,3,44*,13,-28,-15,1
